# Assay results as given in PubChem BioAssay (NCATS).
# Results filed as inconclusive are left out. Unmarked numbers belong to inactive results. Activity calls are given as the source filed them. Calls follow the shape of the dose curve; as a rule, active = well fitted inhibition curve with a large enough effect; inconclusive = small, poorly fitted or top-dose-only effect; inactive = flat fitted curve, though single readings scatter.
# Target: Phospholipid hydroperoxide glutathione peroxidase GPX4 (Homo sapiens) (UniProt P36969)
# Sequence (P36969 whole entry, looked up): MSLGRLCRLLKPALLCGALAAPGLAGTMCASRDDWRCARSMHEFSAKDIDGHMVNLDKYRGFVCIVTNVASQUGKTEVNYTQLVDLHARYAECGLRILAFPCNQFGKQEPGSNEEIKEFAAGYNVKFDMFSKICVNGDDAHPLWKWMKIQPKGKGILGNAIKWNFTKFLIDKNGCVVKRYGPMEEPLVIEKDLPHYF
# Experiment: Primary qHTS Assay for Inhibitors of Recombinant Selenoprotein Glutathione Peroxidase 4 (GPX4) (AID 1845192); also: nearly all actives have a fitted effect of over 65% in size
# Details: recombinant GPX4, GR-coupled NADPH fluorescence, 15 min; series mostly up to 50 µM; activity change, negative = inhibition: at the top concentration
# From the text: Assay Provider: Elias S.J. Arner MD PhD.
# Department of Medical Biochemistry and Biophysics
# Karolinska Institutet, Solna, Stockholm, Sweden
# Selenoprotein glutathione peroxidases (GPX), like the ubiquitously expressed GPX1 and the ferroptosis modulator GPX4, enact their antioxidant activities by reducing hydroperoxides using glutathione. […] GPX1 and GPX4 inhibitors have thus shown promise as anti-cancer agents. Existing inhibitors are often promiscuous, or modulate GPX activity only indirectly, so novel direct inhibitors identified through screening against GPX1 and GPX4 could be valuable. Here, we developed optimized glutathione reductase (GR)-coupled GPX assays for the biochemical high-throughput screen (HTS) of almost 12,000 compounds with known mechanisms of action. Initial hits were triaged using a GR counter-screen, assessed for isoform specificity using a separate GPX2 assay, and were assessed for general selenocysteine-targeting activity using a thioredoxin reductase (TXNRD1) assay. With this suite of assays, we identified novel GPX1/GPX2- and GPX4-specific inhibitors and can here present a validated pipeline for future discovery research for selenoprotein-targeting agents.
# SEQUENCE No. (e.g., 1, 2, 3, etc.); […] (e.g., Cells, Incubation, Reagent, etc.); VALUE; DESCRIPTION.
# 1; Reagent 1; 3 uL; 333.33 nM GPx4 enzyme or no enzyme control in 1536-well, black, solid Greiner assay plate.
# 2; Compound; 25 nL; Kalypsis pin tool (Wako USA) equipped with a 1536-well pin head.
# 3; Incubation; 30 min; room temperature.
# 4; Reagent 2; 1 uL; 500 nM GR, 5 mM GSH, 2.5 mM NADPH solution
# 5; Reagent 3; 1 uL; 2.5 mM CHP in 50% EtOH.
# 6; Detection; Fluorescence; ViewLux microplate reader, excitation 340 nm and emission 450 nm.
# 7; Incubation; 15 min; room temperature.
# 8; Detection; Fluorescence; ViewLux microplate reader, excitation 340 nm and emission 450 nm.
# NOTES (numbers refer to Sequence numbers above)
# 1. 3 µL of 333.33 nM GPX4 and 0.016% BSA in assay buffer (50 mM Tris-HCl, 2 mM EDTA (pH 7.5), 150 mM NaCl) was added to columns 3-48 of 1536-well plates using a BioRAPTR Flying Reagent Dispenser (Let's Go Robotics (LGR), Carlsbad, CA). A no-enzyme control (0.01% BSA in TES assay buffer) was added to columns 1-2.
# 2. 25 nL, library and DMSO controls were added to each well with a pin tool (Kalypsys).
# 3. The assay plates were incubated for 30 minutes at room temperature.
# 4. 1 µL of master mix (500 nM glutathione reductase (GR), 5 mM reduced glutathione (GSH), 2.5 mM NADPH in assay buffer) was added.
# 5. 1 µL of cumene hydroperoxide (CHP) ([2.5 mM] in 50% EtOH) was then added within 5 minutes to initiate the reaction. Final concentrations were: 200 nM GPX4, 1 mM GSH, 0.5 mM CHP, 0.5 mM NADPH, 100 nM GR, 0.01% BSA.
# 6. Initial fluorescence readout (t=0) at 340/450 nm was measured using a ViewLux multimodal detector (PerkinElmer, Waltham, MA).
# 8. Endpoint fluorescence readout (t=15) at 340/450 nm was measured 15 min after room temperature incubation.
# % is scaled to controls: 0 for no effect and ±100 for the full control effect; potency is read from the fitted curve at half-maximal effect.
Structure (SMILES),outcome,"activity change, negative = inhibition",Potency
CNC(C)C(O)c1ccccc1 (stereo not given),inactive,,
C=CCCCCCCCCC(=O)O[C@H]1CC[C@H]2[C@@H]3CCC4=CC(=O)C=C[C@]4(C)[C@H]3CC[C@]12C,inactive,,
C=C[C@H]1CN2CC[C@H]1C[C@H]2[C@H](O)c1ccnc2ccccc12,,3.54%,
Cn1c(COP(=O)(NCCBr)NCCBr)cnc1[N+](=O)[O-],,-16.7%,
C[C@]12COC(=O)C[C@@H]1CC[C@@H]1[C@@H]2CC[C@@]2(C)[C@H]1CC[C@]2(C)O,,-9.31%,
CC(=O)O[C@@]12CO[C@@H]1C[C@H](O)[C@@]1(C)C(=O)[C@H](O)C3=C(C)[C@@H](O)C[C@@](O)([C@@H](OC(=O)c4ccccc4)[C@H]21)C3(C)C,,-0.0121%,
COc1cc(C)[nH]c(=O)c1CNC(=O)c1c(C)n([C@H](C)C2CCN(CC(F)(F)F)CC2)c2ccccc12,,-19.7%,
C/C1=C/C[C@@H](/C(C)=C/c2csc(C)n2)OC(=O)C[C@H](O)C(C)(C)C(=O)[C@H](C)[C@@H](O)[C@@H](C)CCC1,,-10.5%,
CN(C(=O)/C=C/c1ccoc1)[C@@H]1CC[C@@]2(O)[C@H]3Cc4ccc(O)c5c4[C@@]2(CCN3CC2CC2)[C@H]1O5,,-21.3%,
C[C@]12CC[C@H](O)C[C@H]1CCC1C2CC[C@]2(C)[C@@H](c3ccc(=O)oc3)C[C@H]3O[C@]132 (stereo not given in full),,-14.1%,
CNC(C)[C@@H](O)c1ccc(O)cc1 (stereo not given in full),,-0.73%,
c1ccc(CCNCc2ccccc2)cc1,inactive,,
Cc1c(N)nc([C@H](CC(N)=O)NC[C@@H](N)C(N)=O)nc1C(=O)N[C@H](C(=O)N[C@@H](C)[C@H](O)[C@@H](C)C(=O)N[C@@H](C(=O)NCCc1nc(-c2nc(C(=O)NCCC[S+](C)C)cs2)cs1)[C@@H](C)O)C(O[C@H]1O[C@H](CO)[C@H](O)[C@@H](O)[C@H]1O[C@H]1O[C@H](CO)[C@@H](O)[C@H](OC(N)=O)[C@@H]1O)c1cnc[nH]1 (stereo not given in full),,,inactive
CNC(C)CC1CCCC1 (stereo not given),,-9.53%,
O=C(CBr)N1CC([N+](=O)[O-])([N+](=O)[O-])C1,,0.196% [at 100 µM],
CC(Cc1ccc2c(c1)OCO2)NCC(O)c1ccc(O)c(O)c1 (stereo not given),,,15.8 µM (active)
COC12C(COC(N)=O)C3=C(C(=O)C(C)=C(N)C3=O)N1CC1C2N1C (stereo not given),,3.57%,
CN1C(=O)[C@@H](NC(=O)[C@H](CCC(F)(F)F)[C@H](CCC(F)(F)F)C(N)=O)N=C(c2ccccc2)c2ccccc21,inactive,,
CCC(=O)O[C@H]1CC[C@H]2[C@@H]3CC[C@H]4CC(=O)[C@H](C)C[C@]4(C)[C@H]3CC[C@]12C,,-5.35%,
C=C/C=C/CC1=C(C)[C@H](OC(=O)[C@H]2[C@H](/C=C(\C)C(=O)OC)C2(C)C)CC1=O,,-25.4%,

Structure (SMILES),outcome,"activity change, negative = inhibition",Potency
C/C=C(\C)C(=O)N[C@@H](c1ccccc1)[C@@H](O)C(=O)O[C@H]1C[C@@]2(O)[C@@H](OC(=O)c3ccccc3)[C@@H]3[C@]4(OC(C)=O)CO[C@@H]4C[C@H](O)[C@@]3(C)C(=O)[C@H](OC(C)=O)C(=C1C)C2(C)C,,-18.7%,
CC(C)OC(=O)[C@H](C)N[P@](=O)(CO[C@H](C)Cn1cnc2c(N)ncnc21)Oc1ccccc1,inactive,,
CCCCOc1ccc(C[N+]2(C)C3CCC2CC(OC(=O)[C@H](CO)c2ccccc2)C3)cc1 (stereo not given in full),,2.97%,
C[C@@H](C1CC[C@@]2(O)C3=CC(=O)[C@@H]4C[C@@H](O)[C@@H](O)C[C@]4(C)[C@H]3CC[C@]12C)[C@H](O)CCC(C)(C)O (stereo not given in full),,0.173%,
COc1cc2cc(c1Cl)N(C)C(=O)C[C@H](OC(=O)C(C)C)[C@]1(C)O[C@@H]1[C@H](C)[C@@H]1C[C@@](O)(NC(=O)O1)[C@H](OC)/C=C/C=C(\C)C2,,-21.5%,
CCOC(=O)C=C(C)C=CC[C@@H](C)CCCC(C)C,,-7.53%,
CO[C@@H](COC(N)=O)C1=C(N2CC2)C(=O)C(C)=C(N2CC2)C1=O,,-23.8%,
CC1(C)CC(O)CC(C)(C)N1O,inactive,,
COC[C@H]1OC(=O)c2coc3c2[C@@]1(C)C1=C(C3=O)[C@@H]2CC[C@H](O)[C@@]2(C)C[C@H]1OC(C)=O,,-8.4%,
CO/C1=C/C(C)=C\[C@@H](C)[C@@H](O)[C@@H](C)C/C(C)=C\C=C/[C@H](OC)[C@@H]([C@@H](C)[C@@H](O)[C@H](C)[C@@]2(O)C[C@@H](O)[C@H](C)[C@@H](C(C)C)O2)OC1=O,,-5.16% [at 15.3 µM],
CC(C)N[C@@H]1CCn2c(=O)[nH]c3cccc(c32)[C@H]1O,,-5.02%,
C[C@@]12CCCCC[C@@H](Cc3ccc(O)cc31)[C@H]2N,inactive,,
CCN1C[C@@]2(COC)C3[C@@H](OC)C4[C@@H]1[C@@]3(C1C[C@]3(O)[C@H](OC(=O)c5ccccc5)C1[C@]4(OC(C)=O)[C@@H](O)[C@@H]3OC)[C@@H](OC)C[C@H]2O (stereo not given in full),,-6.13%,
CO[C@H]1CCC(O[C@H]2C[C@H]([C@]3(C)CC[C@]4(C[C@H](O)[C@@H](C)[C@@H]([C@@H](C)/C=C(\C)C(=O)[C@H](C)C[C@H](C)C(=O)O)O4)O3)O[C@]3(O[C@@H]([C@H]4O[C@@](O)(CO)[C@H](C)C[C@@H]4C)C[C@@H]3C)[C@@H]2C)O[C@@H]1C (stereo not given in full),,-12.7%,
CC(COc1ccc(Oc2ccccc2)cc1)Oc1ccccn1 (stereo not given),,-11.2%,
O=c1ccc2cc(O[C@@H]3O[C@H](CO)[C@H](O)[C@H](O)[C@H]3O)c(O)cc2o1,,,25.5 µM (active)
COC(=O)[C@]12CCC(C)(C)C[C@H]1[C@H]1C(=O)C=C3[C@@]4(C)C=C(C#N)C(=O)C(C)(C)[C@@H]4CC[C@@]3(C)[C@]1(C)CC2,,-9.31%,
CCCCCCC(C)(C)c1cc(O)c2c(c1)OC(C)(C)C1CC=C(CO)C[C@H]21 (stereo not given in full),,-26.5%,
Cc1[nH]ncc1-c1cc2nc([C@@H]3CC4CCN3CC4)[nH]c(=O)c2s1,,3.84%,
O=C(O)CNC(=O)C1C(=O)N(C2CCCCC2)C(=O)N(C2CCCCC2)C1=O,inactive,,
